Experimental data: PubChem BioAssay (Tox21)
Records with an inconclusive call do not appear. The source made the active and inactive calls. Unless noted, the call rests on the fitted dose curve; in most records, active means well fitted curve in the direction sought with a large enough effect in the repeat runs; inconclusive means weak or mixed curves; inactive means no such curve, though single readings can be large; an effect the other way counts as inactive or inconclusive.

Tests used:
[1] = A CellTox Green Cytotoxicity Assay to monitor cytotoxicity in HepG2 cells - 8 hour (AID 1224890); further: nearly all actives have a fitted effect of over 45% in size
In short: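 HepG2 cells, 600/well, preincubated 5 h with CellTox Green dye, then exposed to Tox21 compounds in DMSO at 37 C for up to 40 h. Dead-cell DNA fluorescence read at the indicated time point.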

[2] = qHTS assay to identify small molecule antagonists of the estrogen receptor alpha (ER-alpha) signaling pathway using the BG1 cell line in the presence of 0.1 nM 17-beta-estradiol - cell viability counter screen (AID 1259241); further: nearly all actives have a fitted effect of over 40% in size
In short: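 Viability in VM7Luc4E2 cells after 22 hr compound exposure under 0.1 nM 17beta-estradiol stimulation, by CellTiter-Fluor.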

[3] = qHTS assay to identify small molecule antagonists of the androgen receptor (AR) signaling pathway using the MDA cell line in the presence of 0.5 nM R1881 - cell viability counter screen (AID 1259242); further: nearly all actives have a fitted effect of over 45% in size
In short: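 MDA-kb2 cells (MMTV-luciferase, AR/GR responsive) were treated with compounds plus 0.5 nM R1881 (final) for 16 hr at 37C, 0% CO2. Viability was then read in the same wells as live-cell protease fluorescence (CellTiter-Fluor, 30 min).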

[4] = molecular target: Androgen receptor (Homo sapiens) (UniProt P10275); assay: qHTS assay to identify small molecule antagonists of the androgen receptor (AR) signaling pathway using the MDA cell line in the presence of 0.5 nM R1881 (AID 1259243); further: nearly all actives have a fitted effect of over 50% in size
In short: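 MDA-kb2 cells (MMTV-luciferase, responsive to AR and GR) at 3,000/well, rested 5 h at 37C, 0% CO2, then given compounds plus 0.5 nM R1881 (final) for 16 hr. Luciferase read with ONE-Glo after 30 min at room temperature.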

[5] = molecular target: Estrogen receptor (Homo sapiens) (UniProt P03372); assay: qHTS assay to identify small molecule antagonists of the estrogen receptor alpha (ER-alpha) signaling pathway using the BG1 cell line in the presence of 0.1 nM 17-beta-estradiol (AID 1259244); further: nearly all actives have a fitted effect of over 50% in size
In short: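 VM7Luc4E2 cells (endogenous full-length ER-alpha, 4×ERE-luciferase), kept 5 days in phenol red-free, charcoal-stripped FBS medium; 4,000 cells/well. Compounds added with 0.1 nM (final) 17beta-estradiol, 22 hr at 37C; luminescence read with ONE-Glo after 30 min.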

[6] = qHTS assay to identify small molecule HDAC inhibitors (AID 1259364); further: top concentration of the series differs between compounds; nearly all actives have a fitted effect of over 45% in size
In short: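 Wild-type HCT-116 cells, plated overnight at 37 C, exposed to compounds 2 hr at 37 C; luminogenic HDAC-Glo substrate then added 30 min at room temperature. Luminescence reports relative endogenous class I/II HDAC activity.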

[7] = qHTS assay to identify small molecule HDAC inhibitors - cell viability counter screen (AID 1259365); further: series mostly up to about 92 µM; nearly all actives have a fitted effect of over 50% in size
In short: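 Cytotoxicity was gauged in wild-type HCT-116 cells after a brief 2hr treatment with DMSO-dissolved compounds at 37C and 5% CO2, using CellTiter-Glo luminescence developed for 30min at room temperature.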

[8] = qHTS assay to identify small molecule antagonists of the sonic hedgehog signaling (Shh) pathway - cell viability counter screen (AID 1259367); further: nearly all actives have a fitted effect of over 55% in size
In short: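 Seed 3T3 Gli1-Luc cells at 2,000 per well; incubate 4 hr; add compound in DMSO, then conditioned medium; incubate at 37C with 5% CO2; add CellTiter-Fluor after 23 hr; read fluorescence 1 hr later.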

[9] = qHTS assay to identify small molecule agonists of the sonic hedgehog signaling (Shh) pathway (AID 1259368; calls by dose curve;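 further: NIH/3T3-derived 3T3Gli1-Luc cells carrying a stable Gli1-driven firefly luciferase reporter; series mostly up to about 92 µM; nearly all actives have a fitted effect of over 15% in size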)
In short: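 NIH/3T3-derived 3T3Gli1-Luc cells with stably integrated Gli1-driven firefly luciferase, 2,000 cells/well, compounds added after 4 hr. Incubated 24 hr at 37C, 5% CO2; luminescence read after 30 min with luciferase reagent at room temperature.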

[10] = qHTS assay to identify small molecule antagonists of the sonic hedgehog signaling (Shh) pathway (AID 1259369; calls by dose curve; further: nearly all actives have a fitted effect of over 45% in size)
In short: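 NIH/3T3-derived Gli1-Luc reporter cells plated 4 h, dosed with compound, then stimulated with conditioned medium for 24 h at 37 C. Firefly luciferase luminescence read after 30 min with detection reagent at room temperature.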

[11] = molecular target: Estrogen receptor beta (Homo sapiens) (UniProt Q92731); assay: qHTS assay to identify small molecule antagonists of the estrogen receptor beta (ER-beta) signaling pathway (AID 1259378; active means well fitted inhibition curve with a large enough effect in the signal ratio in the repeat runs, not every such curve was filed as active; the % refers to the signal ratio)
In short: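 ER-beta-UAS-bla HEK293T cells in 2% charcoal-stripped FBS medium treated with compound plus 1nM final 17-beta-estradiol for 16 hr at 37C. Beta-lactamase reporter read by FRET substrate fluorescence after 2 hours at room temperature.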

[12] = qHTS assay to identify small molecule agonists of the androgen receptor (AR) signaling pathway in the presence of an antagonist - cell viability counter screen (AID 1259379);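 further: MDA-kb2 human breast cancer cells carrying an MMTV luciferase reporter; series mostly up to about 92 µM; nearly all actives have a fitted effect of over 25% in size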
In short: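 MDA-kb2 cells (MMTV-luciferase, AR/GR), 3,000/well, 5 h attachment, then 3.0 µM nilutamide (final) and compounds at 15 concentrations. Viability by CellTiter-Fluor fluorescence after 16 h at 37 °C, 0% CO2, in the reporter wells.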

[13] = qHTS assay to identify small molecule agonists of the estrogen receptor beta (ER-beta) signaling pathway - cell viability counter screen (AID 1259380); further: nearly all actives have a fitted effect of over 30% in size
In short: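 ER-beta-UAS-bla HEK293T cells in medium with 2% charcoal-stripped FBS, pre-incubated 6 hr, then treated 16 hr at 37C. Cytotoxicity read in the same wells by CellTiter-Glo luminescence after 30 min at room temperature.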

[14] = molecular target: Androgen receptor (Homo sapiens) (UniProt P10275); assay: qHTS assay to identify small molecule agonists of the androgen receptor (AR) signaling pathway in the presence of an antagonist (AID 1259381; calls by dose curve; further: nearly all actives have a fitted effect of over 15% in size)
In short: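 MDA-kb2 cells carrying MMTV-luciferase (AR/GR responsive), 3,000 cells/well, co-treated with 3.0 uM nilutamide final. Compounds at 15 concentrations, 16 hr at 37C without CO2. Luciferase luminescence read after 30 min with ONE-Glo.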

[15] = qHTS assay to identify small molecule antagonists of the estrogen receptor beta (ER-beta) signaling pathway - cell viability counter screen (AID 1259382); further: series mostly up to about 92 µM; nearly all actives have a fitted effect of over 55% in size
In short: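 ER-beta-UAS-bla HEK293T cells in 2% charcoal-stripped FBS medium, treated with compound plus 1 nM 17-beta-estradiol for 16 h at 37C. Viability read by CellTiter-Glo luminescence after 30 min at room temperature in the same wells.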

[16] = molecular target: Estrogen receptor (Homo sapiens) (UniProt P03372); assay: qHTS assay to identify small molecule agonists of the estrogen receptor alpha (ER-alpha) signaling pathway in the presence of an antagonist (AID 1259383; calls by dose curve; further: top concentration of the series differs between compounds; nearly all actives have a fitted effect of over 15% in size)
In short: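 VM7Luc4E2 cells express endogenous full-length ER-alpha with an ERE-luciferase reporter and were hormone-deprived for 5 days. Compounds at 15 concentrations were added with 10.0nM ICI-182,780 for 22hr at 37C. Luminescence was read with ONE-Glo.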

[17] = qHTS assay to identify small molecule agonists or antagonists of the thyroid stimulating hormone receptor (TSHR) signaling pathway - wild type cell line counter screen (AID 1259384; calls by dose curve)
In short: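 Wild-type Hek293 cells, 800/well, 18 h at 37C, then compound with Ro20-1724 for 30 min RT. cAMP by HTRF (cAMP-d2/anti-cAMP cryptate), 1 h RT, fluorescence read. 15 concentrations, triplicates.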

[18] = qHTS assay to identify small molecule phospholipidosis (PLD) inducers (AID 1259344; active means well fitted curve in the direction sought with a large enough effect; an effect the other way counts as inactive or inconclusive)
In short: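 Quantitative HTS in HepG2: compound plus LipidTOX Red dye for 24 h, paraformaldehyde fixation with Hoechst 33342, widefield high-content imaging; amiodarone as positive and DMSO as negative control.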

[19] = qHTS assay to identify small molecule agonists of the sonic hedgehog signaling (Shh) pathway - cell viability counter screen (AID 1259366); further: nearly all actives have a fitted effect of over 50% in size
In short: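 Stable Gli1-Luc NIH/3T3 clone, 2,000 cells/well. Compound exposure 24hr at 37C. Read-out: CellTiter-Fluor fluorescence.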

[20] = molecular target: Estrogen receptor beta (Homo sapiens) (UniProt Q92731); assay: qHTS assay to identify small molecule agonists of the estrogen receptor beta (ER-beta) signaling pathway (AID 1259377; active means well fitted activation curve with a large enough effect in the signal ratio in the repeat runs, not every such curve was filed as active; the % refers to the signal ratio)
In short: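 Measured by fluorescence intensity from a B/G FRET beta-lactamase substrate (2 h, room temperature) in ER-beta-UAS-bla HEK293T cells treated with DMSO-dissolved compounds for 16 hr at 37C and 5% CO2.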

Measured: Potency

Chain of Estrogen receptor (Homo sapiens) (P03372 whole entry, looked up): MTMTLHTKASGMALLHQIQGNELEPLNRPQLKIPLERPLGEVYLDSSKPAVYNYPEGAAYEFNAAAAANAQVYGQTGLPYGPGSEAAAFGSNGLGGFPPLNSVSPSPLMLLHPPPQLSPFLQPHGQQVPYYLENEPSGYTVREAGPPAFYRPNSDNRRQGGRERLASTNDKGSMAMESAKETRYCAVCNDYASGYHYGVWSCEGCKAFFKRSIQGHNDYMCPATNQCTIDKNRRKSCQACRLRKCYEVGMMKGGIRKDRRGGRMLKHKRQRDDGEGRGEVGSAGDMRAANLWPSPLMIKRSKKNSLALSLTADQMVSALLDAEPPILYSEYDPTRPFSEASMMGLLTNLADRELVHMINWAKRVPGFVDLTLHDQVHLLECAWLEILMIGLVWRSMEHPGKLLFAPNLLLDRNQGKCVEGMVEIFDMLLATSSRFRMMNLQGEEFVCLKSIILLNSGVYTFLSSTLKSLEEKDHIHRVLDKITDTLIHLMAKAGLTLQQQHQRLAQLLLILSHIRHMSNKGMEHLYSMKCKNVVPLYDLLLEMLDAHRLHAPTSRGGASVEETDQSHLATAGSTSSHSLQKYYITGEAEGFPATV
Chain of Androgen receptor (Homo sapiens) (P10275 whole entry, looked up): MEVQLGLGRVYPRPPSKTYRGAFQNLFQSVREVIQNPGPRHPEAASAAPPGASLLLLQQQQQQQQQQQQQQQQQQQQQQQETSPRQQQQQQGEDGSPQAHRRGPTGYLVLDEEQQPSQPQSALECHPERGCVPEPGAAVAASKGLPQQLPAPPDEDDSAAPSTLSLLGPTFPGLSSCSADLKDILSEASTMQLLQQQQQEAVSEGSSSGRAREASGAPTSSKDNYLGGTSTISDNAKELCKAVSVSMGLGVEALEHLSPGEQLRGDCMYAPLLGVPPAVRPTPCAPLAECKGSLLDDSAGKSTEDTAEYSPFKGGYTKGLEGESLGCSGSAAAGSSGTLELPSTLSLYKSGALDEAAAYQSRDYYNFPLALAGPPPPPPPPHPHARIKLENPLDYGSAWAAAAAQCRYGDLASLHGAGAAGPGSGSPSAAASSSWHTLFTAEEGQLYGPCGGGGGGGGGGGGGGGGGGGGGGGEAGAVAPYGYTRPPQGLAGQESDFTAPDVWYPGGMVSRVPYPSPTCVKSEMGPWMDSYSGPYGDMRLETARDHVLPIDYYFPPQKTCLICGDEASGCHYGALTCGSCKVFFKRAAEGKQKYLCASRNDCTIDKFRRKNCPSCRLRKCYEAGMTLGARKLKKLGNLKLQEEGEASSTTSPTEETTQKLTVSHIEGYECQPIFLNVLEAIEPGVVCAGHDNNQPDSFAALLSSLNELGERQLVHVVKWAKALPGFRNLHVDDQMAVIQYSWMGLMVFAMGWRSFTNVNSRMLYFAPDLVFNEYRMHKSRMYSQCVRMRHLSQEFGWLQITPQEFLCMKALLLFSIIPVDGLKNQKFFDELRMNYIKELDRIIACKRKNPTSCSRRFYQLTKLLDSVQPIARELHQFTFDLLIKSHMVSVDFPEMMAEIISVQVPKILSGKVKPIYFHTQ
Chain of Estrogen receptor beta (Homo sapiens) (Q92731 whole entry, looked up): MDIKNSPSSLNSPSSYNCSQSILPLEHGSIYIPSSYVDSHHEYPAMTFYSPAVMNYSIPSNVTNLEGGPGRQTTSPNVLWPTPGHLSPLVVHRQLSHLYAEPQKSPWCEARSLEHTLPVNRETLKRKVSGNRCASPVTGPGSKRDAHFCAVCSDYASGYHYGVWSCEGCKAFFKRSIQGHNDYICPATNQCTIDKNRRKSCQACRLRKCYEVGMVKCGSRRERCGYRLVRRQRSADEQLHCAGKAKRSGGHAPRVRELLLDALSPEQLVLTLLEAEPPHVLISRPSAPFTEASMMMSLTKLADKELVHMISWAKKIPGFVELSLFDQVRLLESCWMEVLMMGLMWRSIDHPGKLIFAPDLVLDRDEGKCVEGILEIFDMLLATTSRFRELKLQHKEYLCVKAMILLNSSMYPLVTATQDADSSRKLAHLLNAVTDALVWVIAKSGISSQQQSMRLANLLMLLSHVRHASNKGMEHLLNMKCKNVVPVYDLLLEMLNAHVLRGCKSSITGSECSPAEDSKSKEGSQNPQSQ

CC(=O)c1ccc[nH]1
inactive: [1] | [2] | [3] | [4] | [5] | [6] | [7] | [8] | [9] | [10] | [11] | [12] | [13] | [14] | [15] | [16] | [17]

CCOC(=O)c1ccc(NC(=O)CN2CCCCC2)cc1
inactive: [1] | [2] | [3] | [4] | [5] | [18] | [6] | [7] | [19] | [8] | [9] | [10] | [12] | [14] | [15] | [16]

CSCC[C@H](NC(=O)[C@H](Cc1c[nH]c2ccccc12)NC(=O)CCNC(=O)OC(C)(C)C)C(=O)N[C@@H](CC(=O)O)C(=O)N[C@@H](Cc1ccccc1)C(N)=O
inactive: [1] | [2] | [3] | [5] | [18] | [6] | [7] | [19] | [8] | [9] | [10] | [20] | [11] | [12] | [13] | [15] | [16] | [17]

O=S(=O)(Cl)c1c(Cl)cccc1Cl
inactive: [1] | [2] | [3] | [4] | [5] | [6] | [7] | [8] | [9] | [11] | [12] | [13] | [14] | [15] | [16] | [17]

BrC(Br)C(Br)Br
inactive: [1] | [2] | [3] | [4] | [5] | [6] | [7] | [19] | [8] | [9] | [10] | [12] | [13] | [14] | [15] | [16] | [17]

Oc1cccc2[nH]ccc12
inactive: [1] | [2] | [3] | [4] | [5] | [6] | [7] | [19] | [8] | [9] | [10] | [20] | [11] | [12] | [13] | [14] | [15] | [16] | [17]

COc1cc(OC)c2ccc(=O)oc2c1
inactive: [1] | [2] | [3] | [4] | [5] | [7] | [19] | [8] | [9] | [11] | [12] | [13] | [14] | [15] | [16] | [17]
